Shown are actives, neighbours in structure and some others; about 1.3% of the full set was active somewhere.
SUMO HTRF inh: SUMOylation inhibition. 0.36% of 290,000 active. HTRF SUMOylation assay, SAE1/SAE2 + UBC9, in vitro. P63279. inhibition, % at 35 µM. AID 2006; in the data active means inhibition above about 50%, passing the limit was not always enough
eIF4E 4G PPI: blocks eIF4E binding to eIF4G; P63073+Q04637; TR-FRET eIF4E-eIF4GI(517-606) binding, 2 h; inhibition, % at 21.7 µM; 0.37% of 220,000 active; AID 782;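 further: 0% = full FRET control wells and 100% = background wells lacking eIF4GI fragment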
14-3-3 Bad inh: disrupts binding of bovine 14-3-3 zeta to phospho-Bad peptide. P63103. TR-FRET 14-3-3zeta/Dy647-pBad peptide displacement, 1 h. inhibition, % at 21.7 µM. 0.71% of 220,000 active;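 active means inhibition above about 70%, limit read from the data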;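 further: 0% = full 14-3-3 plus peptide FRET controls and 100% = background without 14-3-3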
p47phox inh: blocks human p47phox regulatory protein of NADPH oxidases; P14598; p47phox/p22phox peptide binding, fluorescence polarization, 2 h; inhibition, % at 24.7 µM; 0.53% of 220,000 active; AID 1274;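 further: 0% = p47phox with labelled peptide and 100% = labelled peptide alone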
* marks the source's active call; other numbers are inactive results; . = no result shown; [ ] = dose if it differs, or a comment.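 How the source made its calls, unless noted: active means inhibition above about 30% (limit read from the data); inactive means the rest.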

SMILES	SUMO HTRF inh	eIF4E 4G PPI	14-3-3 Bad inh	p47phox inh
[S-]C(=Nc1ccc(Cl)cc1)N[n+]1ccccc1	-6.0	-2.8	-2.1	-6.4
O=C1NC(=S)S/C1=C\c1ccc(SCc2ccco2)o1	62.8*	21.8	47.3	-80.0
CCN(CC)C(=O)C1CCCN(Cc2ccc3c(c2)OCO3)C1 (configuration not stated)	-22.3	-1.1	44.1	3.3
Cn1cccc1C(C(=O)NC1CCCCC1)N(C(=O)Cc1cccs1)c1ccc2c(c1)OCO2 (configuration not stated)	25.2	-29.0	-7.5	-11.1
N#CC1=C(N)C(C#N)(C#N)[C@H](c2ccoc2)[C@H]2CN(Cc3ccccc3)CC=C12	62.1*	-2.4	-8.2	-15.8
O=C(/C=C/c1cccs1)Nc1scc(-c2ccccc2)c1C(=O)O	.	92.4*	92.1*	-93.2
COCCn1c(=NC(=O)CCS(=O)(=O)c2ccccc2)sc2cc(F)ccc21	7.9	.	.	.
COc1ccc(Cn2c(O)c(C=Nc3ccc(O)cc3)c3ccccc3c2=O)cc1	2.0	-2.2	-15.8	-11.9
O=C(NC1(O)C(=O)c2ccccc2C1=O)c1ccccc1	83.9*	0.2	8.1	-4.3
Cc1ccc(-c2nnc(SCC(=O)N/N=C/c3ccccc3C(=O)O)n2-c2ccc(Cl)cc2)cc1	6.4	2.0	-7.6	1.0
COCCn1c(=O)[nH]c(=O)c2c1nc(-c1ccc(-c3ccc(Cl)cc3[N+](=O)[O-])o1)n2Cc1ccccc1	18.8	8.9	-21.0	-18.7
C=CCNC(=O)COc1cc(C)ccc1C	1.6	39.6*	33.1	-1.4
CC(=O)Nc1ccc(NC(=O)N(c2ccccc2)c2ccccc2)cc1	5.8	.	.	.
Cc1cc(C)nc(SCc2ccc(C(=O)NNC(=O)Nc3cccc(Cl)c3)cc2)n1	41.8	13.1	93.9*	31.9*
CCC(C)(C)NC(=O)C(c1ccc(F)cc1)N(Cc1cccs1)C(=O)c1cnccn1 (configuration not stated)	-5.4	-0.2	-9.4	11.0
Cc1cc(=O)c2n(Cc3ccc(Cl)cc3)nc[n+]2[nH]1	3.0	-12.2	-4.2	-4.5
Cc1cccc(Oc2ncnc3onc(C)c23)c1C	6.6	-3.3	85.3*[fluorescence artefact?]	5.0
Cc1ccc(/C=N/Nc2ccnc3cc(Cl)ccc23)c(C)c1	-5.0	5.9	68.2	46.5*
CC1CCCCN1C(=O)C12CCC(C)(/C(=N/O)C1)C2(C)C (configuration not stated)	-1.4	1.1	9.3	37.3*
Cc1cccc(OCC(=O)NNc2c3ccccc3nc3ccccc23)c1	-34.7	2.9	6.3	-8.5
CCCc1ccc(/C=C2\C(=O)c3ccccc3C(O)=C2C(=O)OCC)cc1	1.3	3.4	5.7	2.8
CCc1ccc(S(=O)(=O)/N=C2/C=C(Sc3ncn[nH]3)C(=O)c3ccccc32)cc1	92.1*	31.9*[fluorescence artefact?]	84.1*[fluorescence artefact?]	55.2*
CCc1nnc(NC(=O)CN2C(=O)/C(=C/c3ccc(OC)c(OC)c3)SC2=S)s1	-5.6	0.5	-8.6	-1.4
O=S(=O)(c1cc(Cl)ccc1Cl)n1ccnc1	10.4	-2.1	7.5	146.9*
CCOc1ccccc1N1CCN(Cc2ccc(Br)s2)CC1	1.8	2.2	75.8*	12.7
SMILES	SUMO HTRF inh	eIF4E 4G PPI	14-3-3 Bad inh	p47phox inh
c1ccc(-c2cnnn2-c2ccccc2)cc1	22.6	.	.	.
COc1ccc(OCc2nc(N)nc(Nc3ccccc3)n2)cc1	25.9	5.7	-2.8	-7.7
Cc1nc(N)sc1C(=O)NN	3.2	7.9	-11.4	-7.7
COc1cc(OC)c(OC)cc1/C=N/Nc1ncnc2c1[nH]c1ccccc12	20.2	3.1	5.8	-27.2
COc1ccc(N=Cc2c(O)n(-c3ccc(OC)cc3)c(=O)c3ccccc23)cc1	34.8	13.9	75.5*	32.9*
O=[N+]([O-])c1cccc(-c2n[nH]c(=S)n2Cc2ccccc2)c1	13.1	4.3	-11.4	-0.2
CCN1C(=O)/C(=C/c2nc3ccccc3c(=O)[nH]2)c2ccccc21	-7.5	0.3	40.2	39.3*
COc1cccc(-c2nc(C(N)=O)c3[nH]c(=O)n(-c4cccc(Cl)c4)c3n2)c1OC	0.4	7.3	7.0	-9.7
COc1ccc(-c2ccc(-c3nc4c(c(=O)[nH]c(=O)n4Cc4ccccc4)n3C)o2)c([N+](=O)[O-])c1	8.1	7.0	50.7	54.9*
O=C(Nc1cccc2nsnc12)c1ccc(-c2ccc(Br)cc2)o1	73.0*	-2.5	-6.2	-52.8
c1ccc(-c2ccc(OCCOCCn3cncn3)cc2)cc1	-10.0	6.5	73.3*	-5.4
CCOC(=O)c1ccc(N2C(=O)C=C(N3CCOCC3)C2=O)cc1	20.1	.	.	.
CCOC(=O)/C(C(=O)Nc1ccccc1Cl)=C1/NC(C)(C)Cc2ccccc21	18.8	-0.4	10.4	-11.4
CCCCNC(=O)NS(=O)(=O)c1ccc(NC(=O)C(NC(N)=O)C(C)CC)cc1 (configuration not stated)	11.9	2.9	0.7	-0.2
COc1ccc(-n2c(SCc3ccc([N+](=O)[O-])cc3)nnc2-c2ccc(C)cc2)cc1	-13.4	1.2	91.5*[fluorescence artefact?]	-6.3
O=C(c1cccs1)N1N=C(c2ccccc2)CC1c1ccccc1O (configuration not stated)	65.9*	3.4	-5.2	-58.1
Cc1ccc(Cl)cc1Nc1nc(-c2sc(NC(=O)c3cccc(Cl)c3)nc2C)cs1	-9.7	-20.4	89.2*	-26.4
CCC(=O)N1CCN(c2nc3ccc(Br)cc3s2)CC1	9.0	.	.	.
CCN(C(=O)c1ccc(NC(C)=O)cc1)c1ccccc1	0.9	-3.4	6.1	55.3*
CC(C)(C)C(=O)Nc1ccnn1C1CCN(C(=O)c2cccc(Cl)c2)CC1	7.2	.	.	.
CCOc1cccc(OCCCCn2ccnc2)c1	-11.8	36.4*	34.2	-16.1
CC(=O)c1cccc(NS(=O)(=O)c2ccc(C(=O)Nc3ccccc3)cc2)c1	9.1	.	.	.
COc1ccc(N=C2NC(=O)/C(=C\C=C\c3ccco3)S2)cc1	84.8*	10.9	-8.8	0.8
CCN(CC)CCOc1ncnc2c1oc1ccccc12	-23.5	-4.7	4.3	-3.1
CCCCC(=O)c1ccc(O)cc1	17.3	2.4	-20.0	-10.2
SMILES	SUMO HTRF inh	eIF4E 4G PPI	14-3-3 Bad inh	p47phox inh
O=C1c2cccc3cccc(c23)C(=O)N1/N=C/c1ccc(O)cc1O	6.5	-2.4	14.8	-119.7
Nc1ccc(N)c(C(=O)O)c1	.	93.7*	95.9*	41.0*
Brc1ccc2nc(CSc3ncn[nH]3)cn2c1	-0.8	1.9	-2.4	-13.1
CCCCCCCCCCCCCCCCn1cc[n+](CC(C)=O)c1	6.0	68.4*	98.4*	96.4*
COc1ccc(NS(=O)(=O)c2ccc(N3CCOCC3)c(NC(=O)c3ccc(F)cc3)c2)cc1	-2.3	-1.9	-17.0	-2.7
COc1ccc(/C=C(/C#N)C(=O)Nc2cc(C)ccc2C)cc1C(=O)O	8.3	3.3	5.0	163.3*
CCOC(=O)N1CCN(CC(=O)c2ccc3c(c2)CCN3C(C)=O)CC1	14.1	1.6	-20.5	48.9*
